Measurements from PubChem BioAssay (NCATS).
Inconclusive results are not listed. Active and inactive are the calls of the source. Unless noted, calls follow the shape of the dose curve; as a rule, active = well fitted curve in the direction sought with a large enough effect; inconclusive = small, poorly fitted or top-dose-only effect, or another doubt; inactive = no such curve, though single readings can be large; an effect the other way counts as inactive or inconclusive.

Assays:
[1] = AP1 Signaling Pathway (AID 357; active = well fitted curve in either direction with a large enough effect, not every such curve was filed as active;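 also: ME-180 reporter cells stimulated with EGF at its EC50 level; % is scaled to controls: 0 for no effect and ±100 for the full control effect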)
Summary of the method: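 Read-out was the 460nm/530nm emission ratio (excitation 405nm) after CCF4 loading for 2.5 hours at room temperature. Cells carried an AP-1-driven beta-lactamase reporter, were stimulated with EC50 EGF plus compound for 5 hours, and AC50 values came from titrations.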

[2] = molecular target: Cytochrome P450 1A2 (Homo sapiens) (UniProt P05177); assay: p450-cyp1a2 (AID 410; calls by dose curve; also: potency is read from the fitted curve at half-maximal effect;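 as to activity change, negative = inhibition: -100% = full effect of reference inhibitor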)
Summary of the method: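 20nM CYP1A2, 100uM Luciferin-ME (=Km), 100mM KPO4; cpd 10 min RT; +NADPH regen, 60 min RT; stop/detect 20 min; luminescence. Normalized to furafylline 57 uM = full inhibition.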

[3] = NFAT Signaling Pathway (AID 444; active = well fitted curve in either direction with a large enough effect, not every such curve was filed as active;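 also: carbachol stimulus at about its EC50 of 1 µM final; % is scaled to controls: 0 for no effect and ±100 for the full control effect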); details: Jurkat NFAT-bla M1, carbachol, beta-lactamase ratio, 5 h; at 17.2 µM (top of the series) unless noted
Summary of the method: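 Read-out: CCF4 FRET ratio (460 nm/530 nm) after 1 h RT dye loading, used for %activity and AC50 from titration series. Cells: Jurkat NFAT-β-lactamase/M1 line, treated with compound plus 1 uM carbachol for 5 h, 37 °C.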

[4] = Stat Signaling Pathway (AID 446; active = well fitted curve in either direction with a large enough effect, not every such curve was filed as active;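 also: ME-180 cervical cancer cells given 40 pM IL-6 alongside compound; SIE-controlled beta-lactamase reporter measured as 460/530 nm FRET emission ratio; % is scaled to controls: 0 for no effect and ±100 for the full control effect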)
Summary of the method: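 FRET read-out (405 nm excitation, 460/530 nm emission) of a beta-lactamase reporter under a STAT-inducible element in ME-180 cervical carcinoma cells. Cells with compound receive 40 pM IL-6 for 5 h. Values are normalised to AC90 stimulation and AC90 JAK-inhibitor controls.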

[5] = molecular target: 3',5'-cyclic-AMP phosphodiesterase 4B (Homo sapiens) (UniProt Q07343); assay: qHTS Assay for Inhibitors of PDE-IV (AID 607; active = well fitted activation curve with a large enough effect in the main read-out, with a control signal flat, not every such curve was filed as active; also: % of control where 0% means no effect)
Summary of the method: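 Cell-based read-out of cAMP via a modified cyclic nucleotide-gated channel and membrane potential dye (535/590 nm) in HEK293 cells expressing PDE4 endogenously. Compounds tested up to 22.9 uM final; 100 uM RO 20-1724 reference.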

[6] = qHTS Assay for Lipid Storage Modulators (AID 1519; calls by dose curve); details: Drosophila S3 cells, BODIPY lipid droplet/cell ratio, laser cytometry, cells loaded with oleic acid; for activity change, negative = inhibition: at 25.7 µM (top of the series)
Summary of the method: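 Cells seeded at 5,000 per well were treated with compounds over a concentration series and loaded with oleic acid (400 uM, as added). Lipid droplet fluorescence (488 nm excitation, 500-530 nm channel) was read by laser-scanning cytometry and normalized to 20 uM Triacsin C.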

[7] = molecular target: Mitogen-activated protein kinase 10 (Mus musculus) (UniProt Q61831); assay: JNK3 AlphaScreen Assay (AID 530; active = well fitted curve in either direction with a large enough effect, not every such curve was filed as active;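 also: kinase came from lysate of stimulated human HepG2 cells; signal reports phosphorylation of biotinylated GST-cJun 1-79 at Ser73 with 10 µM ATP; % is scaled to controls: 0 for no effect and ±100 for the full control effect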)
Summary of the method: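 Kinase buffer: 20 mM Tris-HCl pH 7.6, 10 mM MgCl2, 1 mM DTT, 0.1 mM Na3VO4, 0.01% Tween-20; ATP 10 uM. Substrate biotin-GST-cJun(1-79), enzyme from activated HepG2 lysates. Detection by Ser73 phospho-antibody AlphaScreen.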

[8] = molecular target: Ubiquitin carboxyl-terminal hydrolase 1 (Homo sapiens) (UniProt O94782); assay: Inhibitors of USP1/UAF1: Pilot qHTS (AID 504865);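 also: rhodamine fluorescence freed from ubiquitin-rhodamine substrate followed over time; top concentration of the series differs between compounds; % is scaled to controls: 0 for no effect and ±100 for the full control effect; nearly all actives have a fitted effect of over 35% in size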
Summary of the method: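 Kinetic fluorescence assay: 1nM USP1/UAF1, 15 min compound preincubation, then 150nM Ub-Rho; 480/540 nm.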

[9] = molecular target: Glucocorticoid receptor (Homo sapiens) (UniProt P04150); assay: GR-GFP Redistribution (AID 450;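 active = compounds whose dose series gives a full or clear partial fitted curve of increased nuclear translocation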; also: potency is read from the fitted curve at half-maximal effect); details: U2OS GR-GFP nuclear translocation, laser cytometry, 2 h
[10] = molecular target: Glucocorticoid receptor (Homo sapiens) (UniProt P04150); assay: GR-EFC Redistribution (AID 451; calls by dose curve; also: potency is read from the fitted curve at half-maximal effect); details: CHO-K1 GR-EFC translocation, beta-gal luminescence, 2 h
Summary of the method: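 Translocation of GR-ED fusion to nuclear EA restores b-gal, read by luminescence after 1 h room-temperature detection. Engineered CHO-K1 biosensor cells, 1,000/well, exposed 2 h at 37 C to titrations up to 46 uM final.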

[11] = molecular target: Luciferin 4-monooxygenase (Photinus pyralis) (UniProt P08659); assay: Biochemical firefly luciferase enzyme assay for NPC (AID 624030); also: nearly all actives have a fitted effect of over 70% in size; also: potency is read from the fitted curve at half-maximal effect;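 as to activity change, negative = inhibition: purified P. pyralis luciferase at 10 nM with luciferin and ATP substrate; 0% = DMSO and -100% = full luciferase inhibition by PTC124 control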
Summary of the method: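 Direct inhibition of firefly luciferase enzyme (10 nM final, 50 mM Tris Acetate) assessed by luminescence within 5 minutes. Percent activity scaled between DMSO and PTC124 positive control, with concentration-effect curves classified by fit quality and response.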

[12] = S16 Schwann cell viability assay (CellTiter-Glo assay) (AID 624031);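 also: cellular ATP luminescence as a viability measure; plate controls were DMSO-treated cells for no effect and cell-free wells for full effect; nearly all actives have a fitted effect of over 70% in size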
Summary of the method: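 Native S16 rat Schwann cells, 500-750 cells/well in DMEM with 10% FBS, dosed with compound after overnight culture and incubated 24h at 37 degree Celsius/5% CO2. Viability by CellTiter-Glo luminescence; % activity normalized to no-cell wells and DMSO-treated cells.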

[13] = S16 Schwann cell PMP22 intronic element beta-lactamase assay (AID 624044; calls by dose curve;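 also: 0% = DMSO and -100% = potassium clavulanate positive control; nearly all actives have a fitted effect of over 15% in size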)
Summary of the method: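 Beta-lactamase reporter under a PMP22 intronic regulatory element in stable S16 rat Schwann cells; 24 h compound exposure. 460 nm blue signal normalized between DMSO (0%) and potassium clavulanate, with 535 nm FRET tracking viability; curves classed by r2 and response.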

[14] = qHTS profiling for inhibitors of Plasmodium falciparum proliferation (AID 504749);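 also: 0% = DMSO vehicle and full inhibition = artemisinin control; nearly all actives have a fitted effect of over 60% in size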; details: P. falciparum in erythrocytes, SYBR Green DNA, 72 h, at 12.8 µM (top of the series)
Summary of the method: (§1)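 In a 72 h erythrocytic culture (37 C, humidified, 5% CO2) at 2.5% hematocrit and 0.3% starting parasitemia, compounds were tested; SYBR Green I in detergent lysis buffer stained parasite DNA overnight.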

C2A = assay: as above; details: P. falciparum in erythrocytes, SYBR Green DNA, 72 h; series mostly up to 12.8 µM
Summary of the method: as §1

CP217 = assay: as above; details: P. falciparum in erythrocytes, SYBR Green DNA, 72 h; series mostly up to 12.8 µM
Summary of the method: as §1

CP250 = assay: as above; details: P. falciparum in erythrocytes, SYBR Green DNA, 72 h; series mostly up to 12.8 µM
Summary of the method: as §1

FAB9 = assay: as above; details: P. falciparum in erythrocytes, SYBR Green DNA, 72 h; series mostly up to 12.8 µM
Summary of the method: as §1

JCK = assay: as above; details: P. falciparum in erythrocytes, SYBR Green DNA, 72 h; series mostly up to 12.8 µM
Summary of the method: as §1

SC27B = assay: as above; details: P. falciparum in erythrocytes, SYBR Green DNA, 72 h; series mostly up to 12.8 µM
Summary of the method: as §1

[15] = measured here: cell count channel max response
[16] = measured here: lipid channel max response

Ubiquitin carboxyl-terminal hydrolase 1 (Homo sapiens), sequence (O94782 whole entry, looked up): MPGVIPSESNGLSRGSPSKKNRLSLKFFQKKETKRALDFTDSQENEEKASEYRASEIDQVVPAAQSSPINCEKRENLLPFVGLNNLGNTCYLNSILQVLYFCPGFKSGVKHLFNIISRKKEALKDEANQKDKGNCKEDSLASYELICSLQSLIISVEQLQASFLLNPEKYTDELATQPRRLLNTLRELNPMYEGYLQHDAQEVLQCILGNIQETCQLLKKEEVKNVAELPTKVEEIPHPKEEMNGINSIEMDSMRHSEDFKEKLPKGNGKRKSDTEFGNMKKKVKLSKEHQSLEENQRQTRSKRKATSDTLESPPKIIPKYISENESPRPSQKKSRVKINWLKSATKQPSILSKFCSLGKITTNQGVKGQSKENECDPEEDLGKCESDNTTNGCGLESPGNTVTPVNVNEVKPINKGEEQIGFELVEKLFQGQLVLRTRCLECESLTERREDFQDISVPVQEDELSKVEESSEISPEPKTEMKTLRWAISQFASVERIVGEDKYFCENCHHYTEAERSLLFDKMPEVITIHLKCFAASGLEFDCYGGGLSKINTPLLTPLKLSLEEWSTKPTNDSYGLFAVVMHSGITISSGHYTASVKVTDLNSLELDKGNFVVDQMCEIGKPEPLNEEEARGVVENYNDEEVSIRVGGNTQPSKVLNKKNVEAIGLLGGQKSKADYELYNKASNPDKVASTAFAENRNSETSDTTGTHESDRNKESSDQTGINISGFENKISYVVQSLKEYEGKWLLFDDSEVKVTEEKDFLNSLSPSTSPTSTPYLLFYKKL
Cytochrome P450 1A2 (Homo sapiens), sequence (P05177 whole entry, looked up): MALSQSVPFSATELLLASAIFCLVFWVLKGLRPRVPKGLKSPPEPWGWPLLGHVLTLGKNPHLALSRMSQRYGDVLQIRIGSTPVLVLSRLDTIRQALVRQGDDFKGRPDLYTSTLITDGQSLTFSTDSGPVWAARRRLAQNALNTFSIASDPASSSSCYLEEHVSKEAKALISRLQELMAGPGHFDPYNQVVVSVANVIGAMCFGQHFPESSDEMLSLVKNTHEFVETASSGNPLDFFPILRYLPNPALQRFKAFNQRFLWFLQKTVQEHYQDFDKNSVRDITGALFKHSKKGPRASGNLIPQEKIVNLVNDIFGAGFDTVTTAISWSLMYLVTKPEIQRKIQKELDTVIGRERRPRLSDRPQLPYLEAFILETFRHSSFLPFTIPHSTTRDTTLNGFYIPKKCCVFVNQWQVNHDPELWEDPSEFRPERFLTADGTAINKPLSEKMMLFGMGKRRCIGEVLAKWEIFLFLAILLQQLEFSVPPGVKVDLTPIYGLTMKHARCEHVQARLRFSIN
Glucocorticoid receptor (Homo sapiens), sequence (P04150 whole entry, looked up, the tested form may be a part): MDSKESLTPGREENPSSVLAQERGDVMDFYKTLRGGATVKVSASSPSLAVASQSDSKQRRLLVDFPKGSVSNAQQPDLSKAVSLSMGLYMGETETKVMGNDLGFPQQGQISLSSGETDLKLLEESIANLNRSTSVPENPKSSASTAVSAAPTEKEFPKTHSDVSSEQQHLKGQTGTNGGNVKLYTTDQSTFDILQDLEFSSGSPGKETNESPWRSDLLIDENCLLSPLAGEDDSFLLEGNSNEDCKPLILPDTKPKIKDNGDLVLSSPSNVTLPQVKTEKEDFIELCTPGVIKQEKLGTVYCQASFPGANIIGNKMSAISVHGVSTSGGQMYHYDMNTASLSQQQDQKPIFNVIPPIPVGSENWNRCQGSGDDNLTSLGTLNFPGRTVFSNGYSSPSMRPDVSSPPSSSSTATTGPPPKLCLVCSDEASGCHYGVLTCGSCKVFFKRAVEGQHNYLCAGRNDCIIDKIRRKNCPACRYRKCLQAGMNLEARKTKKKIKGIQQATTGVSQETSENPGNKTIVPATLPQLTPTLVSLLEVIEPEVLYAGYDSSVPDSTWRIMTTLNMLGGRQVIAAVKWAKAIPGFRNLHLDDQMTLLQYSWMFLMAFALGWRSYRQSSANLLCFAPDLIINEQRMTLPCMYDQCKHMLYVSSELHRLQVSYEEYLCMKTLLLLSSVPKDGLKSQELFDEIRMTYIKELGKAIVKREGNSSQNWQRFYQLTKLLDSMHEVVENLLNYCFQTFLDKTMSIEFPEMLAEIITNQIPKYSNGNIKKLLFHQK
3',5'-cyclic-AMP phosphodiesterase 4B (Homo sapiens), sequence (Q07343 whole entry, looked up): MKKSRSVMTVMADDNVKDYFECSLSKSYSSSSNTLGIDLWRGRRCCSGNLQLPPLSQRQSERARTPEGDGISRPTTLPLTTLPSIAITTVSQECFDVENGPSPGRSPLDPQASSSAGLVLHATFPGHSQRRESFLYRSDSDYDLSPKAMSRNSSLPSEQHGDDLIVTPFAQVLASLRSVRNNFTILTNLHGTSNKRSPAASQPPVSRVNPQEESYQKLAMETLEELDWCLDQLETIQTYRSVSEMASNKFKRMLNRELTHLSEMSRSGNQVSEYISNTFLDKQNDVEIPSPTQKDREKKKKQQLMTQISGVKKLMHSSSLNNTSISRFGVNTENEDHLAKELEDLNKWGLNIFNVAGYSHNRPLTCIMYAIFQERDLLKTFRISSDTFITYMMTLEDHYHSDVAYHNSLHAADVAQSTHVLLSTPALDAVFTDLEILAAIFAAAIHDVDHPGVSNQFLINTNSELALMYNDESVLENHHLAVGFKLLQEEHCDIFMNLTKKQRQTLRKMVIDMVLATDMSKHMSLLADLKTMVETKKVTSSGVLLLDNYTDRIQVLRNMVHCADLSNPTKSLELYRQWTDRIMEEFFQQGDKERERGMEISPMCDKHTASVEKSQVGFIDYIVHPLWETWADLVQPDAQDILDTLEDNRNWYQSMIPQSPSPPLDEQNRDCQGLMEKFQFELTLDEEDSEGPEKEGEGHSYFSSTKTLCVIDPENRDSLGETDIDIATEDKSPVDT
Luciferin 4-monooxygenase (Photinus pyralis), sequence (P08659 whole entry, looked up): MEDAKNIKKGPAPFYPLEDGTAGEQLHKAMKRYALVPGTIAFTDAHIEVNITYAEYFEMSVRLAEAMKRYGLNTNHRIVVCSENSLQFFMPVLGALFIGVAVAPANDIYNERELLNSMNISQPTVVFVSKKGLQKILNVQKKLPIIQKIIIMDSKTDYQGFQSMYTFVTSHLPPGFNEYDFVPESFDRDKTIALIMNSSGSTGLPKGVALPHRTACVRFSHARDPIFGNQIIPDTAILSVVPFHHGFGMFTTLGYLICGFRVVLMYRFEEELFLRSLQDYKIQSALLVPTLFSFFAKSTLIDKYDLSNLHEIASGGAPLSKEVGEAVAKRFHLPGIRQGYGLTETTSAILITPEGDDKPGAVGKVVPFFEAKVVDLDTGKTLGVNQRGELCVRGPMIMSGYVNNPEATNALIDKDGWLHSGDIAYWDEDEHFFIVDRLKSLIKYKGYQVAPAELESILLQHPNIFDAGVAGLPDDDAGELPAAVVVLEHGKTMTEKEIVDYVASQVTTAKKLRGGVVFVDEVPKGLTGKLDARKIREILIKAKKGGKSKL

CN(C)c1ccc(O)c2c1C[C@H]1C[C@H]3[C@@H](N(C)C)C(=O)C(C(N)=O)=C(O)[C@]3(O)C(=O)C1=C2O
0.719%: max response [6, 16]
2.32%: max response [6, 15]
inactive: outcome [1] | Potency [2] | activity change, negative = inhibition [3] 12.2% | outcome [4] | outcome [5] | activity change, negative = inhibition [6] -0.929%

CC[C@@H]1OC(=O)[C@H](C)[C@H](O[C@@H]2C[C@](C)(OC)[C@H](O)[C@H](C)O2)[C@H](C)[C@H](O[C@@H]2O[C@@H](C)C[C@@H](N(C)C)[C@@H]2O)[C@](C)(O)C[C@H](C)[C@@H]2N[C@H](COCCOC)O[C@H]([C@@H]2C)[C@]1(C)O
-9.89%: max response [6, 16]
-8.33%: max response [6, 15]
inactive: outcome [1] | Potency [2] | activity change, negative = inhibition [3] -16.7% | outcome [4] | Potency [7] | outcome [5] | activity change, negative = inhibition [6] -3.92% | Potency [8]

CNC[C@H](O)c1ccc(OC(=O)C(C)(C)C)c(OC(=O)C(C)(C)C)c1
14.1%: max response [6, 15]
16.1%: max response [6, 16]
inactive: outcome [1] | Potency [2] | activity change, negative = inhibition [3] 1.95% | Potency [9] > 20.6 µM | Potency [10] > 20.6 µM | outcome [5] | activity change, negative = inhibition [6] 0.431% | Potency [11] | outcome [12] | Potency [13] | activity, negative = inhibition ([14]; parasite line A) -7.03% | Potency (C2A) | Potency (CP217) | Potency (CP250) | Potency (FAB9) | Potency (JCK) | Potency (SC27B)

C=N[C@H](C(=O)N[C@@H]1C(=O)N2[C@@H]1SC(C)(C)[C@@H]2C(=O)O)c1ccccc1
-4.08%: max response [6, 16]
inactive: outcome [1] | Potency [2] | activity change, negative = inhibition [3] -0.342% | outcome [4] | Potency [7] | outcome [5] | activity change, negative = inhibition [6] -2.09% | Potency [8]
-2.49%: max response [6, 15]

C[C@@H](C(=O)O)c1ccc(C(=O)c2ccccc2)s1
2.32%: max response [6, 16]
active: Potency [2] 251 nM | Potency [11] 4.89 µM
1.62%: max response [6, 15]
inactive: outcome [1] | activity change, negative = inhibition [3] 4.12% | outcome [4] | Potency [7] | outcome [5] | activity change, negative = inhibition [6] -0.119% | Potency [8] | outcome [12] | Potency [13] | activity, negative = inhibition ([14]; parasite line A) 5.2% | activity, negative = inhibition ([14]; parasite line B) 16.9% | Potency (C2A) | Potency (CP217) | Potency (CP250) | Potency (FAB9) | Potency (JCK) | Potency (SC27B)

CC[C@H](C)C(=O)O[C@@H]1C[C@H](C)C=C2C=C[C@H](C)[C@@H](CC[C@H]3C[C@@H](O)CC(=O)O3)[C@H]21
-1.87%: max response [6, 15]
inactive: outcome [1] | Potency [2] | activity change, negative = inhibition [3] 11.4% | Potency [9] > 20.6 µM | Potency [7] | outcome [5] | activity change, negative = inhibition [6] -5.83% | Potency [8]
-8.58%: max response [6, 16]
